# Screening results as filed in PubChem.
# Sampled rows, rich in hits. Any-hit rate of the full collection: about 28%.
# CYP2C9 act – human CYP2C9 activators, primary screen, biochemical, luminescence; Cytochrome P450 2C9 (Homo sapiens), P11712; recombinant CYP2C9, luciferin-H conversion; active compounds read high; factor 1 = untreated enzyme, 0 = blocked; activation factor at 5 µM; 1.4% of 96,000 active;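 active = activation factor of 2 or more for CYP2C9 at a 5 µM dose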
# CYP2C19 activ – human CYP2C19 activators, primary screen, biochemical, luminescence; recombinant CYP2C19, luciferin-H EGE luminescence; active compounds read high; 0 = fully inhibited enzyme, 1 = untreated enzyme; activation factor at 5 µM; 96,000 tested, under 10 active; AID 1025, 2008;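 active = activation factor of at least 2 at 5 µM in the primary screen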
# CYP2C9 inhib – blockers of cytochrome P450 2C9 activity – biochemical, luminescence, ADME assay, primary screen; P11712; CYP2C9 Supersomes, luciferin-H conversion; inhibition, % at 5 µM; 20% of 96,000 active;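 active = blocking of liver enzyme CYP2C9 beyond about 50% at 5 µM, limit read from the data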
# Pyk2 oligo antag – antagonists of Pyk2 self-association, primary screen, Q293 cells, FERM NanoBiT luminescence, HTS; Protein-tyrosine kinase 2-beta (Homo sapiens), Q14289; 0.83% of 99,000 active; active compounds read low; z-score (the deposit names both 25 µM and 10 µM); AID 1347419, 2020;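 active = Z-score of -3 or lower, scaled per plate to the spread of control and sample wells; inactive = z-score above -3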;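 also: negative z-score means lost luminescence so less FERM oligomerization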
# CYP2C19 inh – blockers of cytochrome P450 2C19 activity – biochemical, luminescence, ADME assay, primary screen. P33261. CYP2C19 Supersomes, luciferin-H EGE luminescence, 30 min. inhibition, % at 5 µM. 21% of 96,000 active;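 active = CYP2C19 inhibition above a set limit at 5 µM in the primary screen, cut at about 50% in these data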
# Numbers stand for hits; i = inactive; nt = no result given.
SMILES,CYP2C9 act,CYP2C19 activ,CYP2C9 inhib,Pyk2 oligo antag,CYP2C19 inh
CC(CC(=O)Nc1cc([N+](=O)[O-])ccc1Cl)c1ccccc1 (stereo not drawn),i,i,i,i,51.4
Clc1ccc(COc2ccccc2CNCc2cccnc2)cc1,i,i,95,i,97
N#Cc1nc(COc2ccc(Cl)cc2Cl)oc1N1CCN(c2ccccc2)CC1,i,i,i,i,58
CCC(C)(C)NC(=O)C(OC(=O)c1ccco1)c1ccccc1OC (stereo not drawn),i,i,i,i,64.1
COc1ccc(CNC(=O)C23CN(Cc4ccccc4)CC2C(c2ccc([N+](=O)[O-])cc2)=NO3)cc1 (stereo not drawn),i,i,i,nt,i
Cc1ccc(S(=O)(=O)N2CCCC2C(=O)Nc2cc(C)on2)cc1 (stereo not drawn),i,i,i,i,i
CC(C)(C)c1ccc(C(=O)CSc2n[nH]c(=O)[nH]c2=O)cc1,i,i,52.7,i,i
CCOC(=O)c1ccc(NC(=O)NC2CC3CCC(C2)N3Cc2nnnn2Cc2ccco2)cc1 (stereo not drawn),i,i,i,i,i
CCCOc1ccc(C2C(=O)N(C3CCCCCC3)CC(=O)N2Cc2ccco2)cc1OC (stereo not drawn),i,i,i,i,i
CC(C)CCN(C)C1CCN(S(=O)(=O)c2ccc(F)cc2)CC1,i,i,i,nt,i
COc1ccc(NC(=O)CSc2nc3c(c(=O)n2-c2ccc(C)cc2)SCC3)c(OC)c1,nt,nt,nt,i,nt
NS(=O)(=O)c1ccc(CCNc2ncnc3sccc23)cc1,i,i,i,i,83
O=C(NCc1ccco1)c1ccccc1NS(=O)(=O)c1ccc(Cl)s1,i,i,97,i,i
CNc1oc(-c2ccc(Cl)cc2)nc1P(=O)(c1ccccc1)c1ccccc1,i,i,64,i,i
CCCCn1nnnc1SCC(=O)c1cc(Cl)ccc1OC,2,i,i,i,74.5
O=C(CCn1cnc2ccccc2c1=O)Nc1ccc2c(c1)OCCO2,i,i,53,i,53
CC1CCCN(C(=O)C2CCN(CC3CC=CCC3)CC2)C1 (stereo not drawn),i,i,i,i,i
CCc1cccc(NC(=O)CCc2nc(-c3cccs3)no2)c1,i,i,83.4,nt,93.0
O=C(COc1ccccc1)Nc1ccc(OC(F)(F)C(F)F)c(NC(=O)COc2ccccc2)c1,i,i,53.8,i,i
CC(CCc1ccccc1)NC(=O)C1CCN(C(=O)c2sccc2-n2cccc2)CC1 (stereo not drawn),i,i,77.5,nt,72.0
CC1Cc2ccccc2N1C(=O)CSc1nc(-c2ccco2)cc(C(F)(F)F)n1 (stereo not drawn),i,i,i,i,i
COC(=O)c1sc(N)c(C(=O)OC)c1CSc1nnnn1C,i,i,54.6,i,91.6
CC(C)(C)NC(=O)Cn1nnc(-c2ccc(Cl)cc2)n1,i,i,i,i,i
Cc1ccc(Cc2cnc(NC(=O)/C(C#N)=C/c3ccc(-c4ccccc4[N+](=O)[O-])o3)s2)cc1,i,i,54.5,i,i
COc1ccccc1NC(=O)C(=O)Nc1ccccn1,2.3,i,i,i,i
SMILES,CYP2C9 act,CYP2C19 activ,CYP2C9 inhib,Pyk2 oligo antag,CYP2C19 inh
CC(=O)OCN(C#N)c1nc(N(C)C)nc(N(C)C)n1,i,i,i,i,i
S=C(NCCSCc1ccc(Cl)cc1)Nc1ccccc1,i,i,52.1,i,51.3
COc1ccc2c(c1)CCc1c(C(=O)NCCc3ccc(OC)c(OC)c3)noc1-2,i,i,54.0,i,i
CC1(C(=O)NC2CCCC2)CCC(=O)N1CCC1=CCCCC1 (stereo not drawn),i,i,i,i,i
Cc1ccc(S(=O)(=O)Cc2ccc(C(=O)NCCCN3CCN(C)CC3)o2)cc1,i,i,i,i,i
CC(C)NC(=O)c1onc(CSc2ccc(C(C)C)cc2)c1C(=O)O,i,i,91,nt,i
